We go through three compounds from PubChem BioAssay (EPA / NIEHS).

Details in all cases: mRNA level, 48 h; actives raise or lower the signal
Read-out in assay [1]: Glutamate-cysteine ligase catalytic (GCLC), GCLC (gene 2729)
Put plainly: LTEA_HepaRG_GCLC: Life Technologies and Expression Analysis (LTEA) Assay for Glutamate-cysteine ligase catalytic (GCLC) using HepaRG (AID 2283498). The method, boiled down: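 Read-out is GCLC transcript level by Fluidigm-based TaqMan qRT-PCR, normalized to three housekeeping genes and fitted in both directions relative to 0.5% DMSO. Human HepaRG cells received chemicals for 48 h, up to 100 uM.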

Read-out in assay [2]: growth arrest and DNA damage 45 (GADD45G), GADD45G (gene 10912)
Kind of assay: LTEA_HepaRG_GADD45G: Life Technologies and Expression Analysis (LTEA) Assay for growth arrest and DNA damage 45 (GADD45G) using HepaRG (AID 2283499). The method in brief: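 GADD45G transcript level by qRT-PCR (housekeeping-normalized: ACTB, GAPDH, POLR2A) after 48 h chemical treatment of a single HepaRG lot in serum-free induction medium; eight-point half-log series up to 100 uM in 0.5% DMSO, duplicates, up- or down-regulation scored.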

Read-out in assay [3]: Glutamate-cysteine ligase regulatory (GCLM), GCLM (gene 2730)
Kind of assay: LTEA_HepaRG_GCLM: Life Technologies and Expression Analysis (LTEA) Assay for Glutamate-cysteine ligase regulatory (GCLM) using HepaRG (AID 2283500). The method, boiled down: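 Differentiated HepaRG cells exposed 48 h in serum-free induction medium to eight half-log concentrations up to 100 uM (0.5% DMSO). GCLM mRNA by TaqMan qRT-PCR, normalized to ACTB, GAPDH and POLR2A; bidirectional fit versus DMSO.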

Read-out in assay [4]: Heat shock 70 kDa protein 1 (HSPA1A), gene 3303
Put plainly: LTEA_HepaRG_HSPA1A: Life Technologies and Expression Analysis (LTEA) Assay for Heat shock 70 kDa protein 1 (HSPA1A) using HepaRG (AID 2283502). The method in brief:
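Human HepaRG cells in serum-free induction medium were exposed in duplicate for 48 h to 8 half-log concentrations, highest 100 uM, in 0.5% DMSO. HSPA1A mRNA read by TaqMan qRT-PCR, normalized to ACTB, GAPDH, POLR2A, fitted bidirectionally against DMSO.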

Read-out in assay [5]: Hypoxia-inducible factor 1-alpha (Homo sapiens) (UniProt Q16665)
Kind of assay: LTEA_HepaRG_HIF1A: Life Technologies and Expression Analysis (LTEA) Assay for Hypoxia-inducible factor 1 (HIF1A) Trancription factor using HepaRG (AID 2283503). The method, boiled down: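 Differentiated HepaRG cells in serum-free induction medium exposed 48 h, in duplicate, to 8-point half-log series from 100 uM in 0.5% DMSO. HIF1A mRNA measured by TaqMan qRT-PCR, normalized to ACTB/GAPDH/POLR2A, fitted bidirectionally versus DMSO.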

Read-out in assay [6]: 3-Hydroxy-3-Methylglutaryl-CoA Synthase 2 (HMGCS2), HMGCS2 (gene 3158)
Kind of assay: LTEA_HepaRG_HMGCS2: Life Technologies and Expression Analysis (LTEA) Assay for 3-Hydroxy-3-Methylglutaryl-CoA Synthase 2 (HMGCS2) using HepaRG (AID 2283504). The method in brief:
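Readout is HMGCS2 transcript by qRT-PCR, housekeeping-normalised (ACTB/GAPDH/POLR2A) and fitted bidirectionally against 0.5% DMSO. Differentiated HepaRG cells received chemicals 48 h, duplicate wells, eight half-log concentrations topping at 100 uM.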

Read-out in a further assay: HGF (gene 3082)
Kind of assay: LTEA_HepaRG_HGF: Life Technologies and Expression Analysis (LTEA) Assay for Hepatocyte Growth Facto (HGF) using HepaRG (AID 2283505). The method in brief:
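HGF transcript was quantified by TaqMan qRT-PCR against three housekeeping genes after 48 h treatment of HepaRG cells. Exposure ran in duplicate over eight half-log steps topping at 100 uM in 0.5% DMSO vehicle.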

Read-out in assay [7]: Insulin Like Growth Factor 1 (IGF1), IGF1 (gene 3479)
Kind of assay: LTEA_HepaRG_IGF1: Life Technologies and Expression Analysis (LTEA) Assay for Insulin Like Growth Factor 1 (IGF1) using HepaRG (AID 2283506). The method, boiled down: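 Differentiated HepaRG cells in serum-free induction medium, exposed 48 h in duplicate to 8 half-log concentrations up to 100 uM in 0.5% DMSO. IGF1 mRNA by Fluidigm qRT-PCR, normalised to ACTB, GAPDH and POLR2A.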

Read-out in assay [8]: Intercellular Adhesion Molecule 1 (ICAM1), ICAM1 (gene 3383)
Put plainly: LTEA_HepaRG_ICAM1: Life Technologies and Expression Analysis (LTEA) Assay for Intercellular Adhesion Molecule 1 (ICAM1) using HepaRG (AID 2283507). The method in brief: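 ICAM1 transcript levels measured by qRT-PCR, normalized to three housekeeping genes (ACTB, GAPDH, POLR2A), after 48 h chemical exposure of HepaRG cells. Duplicate eight-point half-log series from 100 uM in 0.5% DMSO; gain or loss fitted against vehicle.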

Read-out in assay [9]: Insulin-like growth factor-binding protein 1 (IGFBP1), IGFBP1 (gene 3484)
Put plainly: LTEA_HepaRG_IGFBP1: Life Technologies and Expression Analysis (LTEA) Assay for Insulin-like growth factor-binding protein 1 (IGFBP1) using HepaRG (AID 2283508). The method, boiled down: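 Read-out is qRT-PCR transcript level normalized to three housekeeping genes, fitted in both directions against 0.5% DMSO. Differentiated HepaRG cells received eight half-log concentrations (top 100 uM) in duplicate for 48 h in serum-free induction medium.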

Read-out in assay [10]: Interleukin 6 (IL6), IL6 (gene 3569)
Put plainly: LTEA_HepaRG_IL6: Life Technologies and Expression Analysis (LTEA) Assay for Interleukin 6 (IL6) using HepaRG (AID 2283509). The method in brief: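 HepaRG, ~100,000 cells/well, 48 h pre-culture; serum-free induction medium; cmpd 8-pt half-log from 100 uM, 0.5% DMSO, duplicate, 48 h. Lysis in RLT, TaqMan qRT-PCR; gain or loss vs DMSO.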

Read-out in assay [11]: Interleukin 6 Receptor (IL6R), IL6R (gene 3570)
Put plainly: LTEA_HepaRG_IL6R: Life Technologies and Expression Analysis (LTEA) Assay for Interleukin 6 Receptor (IL6R) using HepaRG (AID 2283510). The method in brief: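 Differentiated HepaRG cells, plated 48 h, then exposed in duplicate for 48 h in serum-free induction medium to 8 half-log concentrations (top 100 uM, 0.5% DMSO). IL6R mRNA measured by TaqMan qRT-PCR, normalized to ACTB/GAPDH/POLR2A; bidirectional fit vs DMSO.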

Read-out in assay [12]: Potassium channel subfamily K member 1 (KCNK1), KCNK1 (gene 3775)
Put plainly: LTEA_HepaRG_KCNK1: Life Technologies and Expression Analysis (LTEA) Assay for Potassium channel subfamily K member 1 (KCNK1) using HepaRG (AID 2283511). The method in brief:
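Gain or loss of KCNK1 mRNA is the read-out, quantified by qRT-PCR against three housekeeping genes after 48 h chemical treatment of human HepaRG liver cells. Concentrations ran from 100 uM downward in half-log steps, vehicle 0.5% DMSO.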

Read-out in assay [13]: Keratin 19 (KRT19), KRT19 (gene 3880)
Put plainly: LTEA_HepaRG_KRT19: Life Technologies and Expression Analysis (LTEA) Assay for Keratin 19 (KRT19) using HepaRG (AID 2283512). The method in brief:
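KRT19 transcript measured by TaqMan qRT-PCR, referenced to three housekeeping genes, after HepaRG cells received test chemicals for 48 h. Eight half-log concentrations, top 100 uM, 0.5% DMSO vehicle; increases and decreases both fitted.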

Read-out in assay [14]: JUN Transcription Factor, JUN (gene 3725)
Put plainly: LTEA_HepaRG_JUN: Life Technologies and Expression Analysis (LTEA) Assay for JUN Transcription Factor using HepaRG (AID 2283513). The method in brief: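 HepaRG cells, 48 h post-plating, exposed 48 h in serum-free induction medium to 8-point half-log series (top 100 uM, 0.5% DMSO), duplicate; mRNA by qRT-PCR (TaqMan, Fluidigm), normalized to ACTB/GAPDH/POLR2A; bidirectional fit vs DMSO.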

Read-out in assay [15]: Lipase C (LIPC), LIPC (gene 3990)
Put plainly: LTEA_HepaRG_LIPC: Life Technologies and Expression Analysis (LTEA) Assay for Lipase C (LIPC) using HepaRG (AID 2283514). The method in brief:
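Read-out is LIPC transcript level by TaqMan qRT-PCR, normalized to three housekeeping genes, after 48 h chemical treatment of human HepaRG liver cells. Curves span eight concentrations topping at 100 uM; activity in either direction scored relative to 0.5% DMSO.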

Read-out in assay [16]: Lipoprotein lipase (LPL), LPL (gene 4023)
Kind of assay: LTEA_HepaRG_LPL: Life Technologies and Expression Analysis (LTEA) Assay for Lipoprotein lipase (LPL) using HepaRG (AID 2283515). The method in brief:
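Read-out is LPL transcript level by qRT-PCR, normalized to three housekeeping genes and fitted bidirectionally against the DMSO control. Human HepaRG cells received chemicals for 48 h at up to 100 uM.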

Read-out in assay [17]: MicroRNA 122 (MIR122), gene 406906
Kind of assay: LTEA_HepaRG_MIR122: Life Technologies and Expression Analysis (LTEA) Assay for MicroRNA 122 (MIR122) using HepaRG (AID 2283516). Also: the transcript read is the microRNA miR-122. The method in brief: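 Differentiated human HepaRG cells in serum-free induction medium exposed 48 h to 8 half-log concentrations from 100 uM in 0.5% DMSO, duplicate. MIR122 quantified by Fluidigm TaqMan qRT-PCR, normalised to ACTB, GAPDH, POLR2A; fold change fitted bidirectionally versus DMSO.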

Read-out in assay [18]: matrix metalloproteinase-10 (MMP10), MMP10 (gene 4319)
Kind of assay: LTEA_HepaRG_MMP10: Life Technologies and Expression Analysis (LTEA) Assay for matrix metalloproteinase-10 (MMP10) using HepaRG (AID 2283517). The method in brief: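 Gain or loss of MMP10 mRNA is fitted relative to the 0.5% DMSO vehicle. The human hepatic line HepaRG receives a 48-hour serum-free exposure, in duplicate, with a maximum concentration of 100 uM.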

Read-out in assay [19]: Glutathione S-transferase M3 (GSTM3), GSTM3 (gene 2947)
Kind of assay: LTEA_HepaRG_GSTM3: Life Technologies and Expression Analysis (LTEA) Assay for Glutathione S-transferase M3 (GSTM3) using HepaRG (AID 2283501). The method in brief: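 GSTM3 transcript levels came from Fluidigm TaqMan qRT-PCR normalized to three housekeeping genes, fitted in both directions against DMSO. HepaRG cultures received chemicals for 48 h in serum-free induction medium (0.5% DMSO), 8 half-log concentrations up to 100 uM, duplicate.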

SMILES strings stand for the structures. The source made the active and inactive calls. The calls were made as follows: active = hit-call score of the fitted dose curve at least 0.9, where 1 is the maximum; inactive = score below 0.9.

Chain of Hypoxia-inducible factor 1-alpha (Homo sapiens) (Q16665 whole entry, looked up): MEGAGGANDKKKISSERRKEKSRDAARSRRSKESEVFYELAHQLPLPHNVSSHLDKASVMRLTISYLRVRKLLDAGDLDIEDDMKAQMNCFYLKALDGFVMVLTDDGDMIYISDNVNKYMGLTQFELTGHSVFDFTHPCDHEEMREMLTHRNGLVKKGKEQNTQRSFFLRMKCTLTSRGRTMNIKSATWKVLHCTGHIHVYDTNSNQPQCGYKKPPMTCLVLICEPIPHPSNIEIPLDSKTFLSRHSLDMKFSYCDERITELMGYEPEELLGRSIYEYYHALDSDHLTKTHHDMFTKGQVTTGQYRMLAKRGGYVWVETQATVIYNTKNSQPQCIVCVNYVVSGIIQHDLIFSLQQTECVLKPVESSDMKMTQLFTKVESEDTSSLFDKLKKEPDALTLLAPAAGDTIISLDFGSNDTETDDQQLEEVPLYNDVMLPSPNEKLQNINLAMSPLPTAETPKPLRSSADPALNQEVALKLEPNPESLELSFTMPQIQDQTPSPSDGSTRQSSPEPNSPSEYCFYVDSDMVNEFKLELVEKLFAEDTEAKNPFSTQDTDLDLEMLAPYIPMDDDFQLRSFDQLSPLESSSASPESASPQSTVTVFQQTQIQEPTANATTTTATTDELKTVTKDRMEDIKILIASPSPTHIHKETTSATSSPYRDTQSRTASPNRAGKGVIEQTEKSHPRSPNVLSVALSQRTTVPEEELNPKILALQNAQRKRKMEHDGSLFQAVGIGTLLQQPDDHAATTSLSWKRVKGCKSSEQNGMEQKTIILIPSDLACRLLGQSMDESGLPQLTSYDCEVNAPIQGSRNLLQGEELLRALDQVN

In the case of `OCc1ccccc1`, the result in [1], in [2], in assay [3], in assay [4], in assay [5] and in assay [6] was inactive. The compound was classed as inactive (in the assay with HGF (gene 3082); in assay [7]; in assay [8]; in [9]; in [10]; in assay [11]). Moreover, the result in [12], in assay [13], in assay [14], in assay [15], in assay [16] and in assay [17] was inactive. Moreover, the compound was classed as inactive in assay [18].

`Cc1ncc([C@@H](CCCCCCc2ccc3c(n2)NCCC3)CC(=O)O)cn1`: the result in assay [1], in assay [2], in assay [3], in assay [19], in assay [4] and in assay [5] was inactive. Also, the call (in [6]; with HGF (gene 3082); in assay [7]; in assay [8]; in assay [9]; in assay [10]) was inactive. The outcome in assay [11], in assay [12], in assay [14], in assay [15] and in assay [17] was inactive. In addition, in assay [16], the AC50 (commonly the concentration giving half of the maximal activity seen) is 382 nM (active).

Regarding `C=CN1CCCC1=O`, the result in assay [1], in assay [2], in assay [3], in assay [19], in assay [4] and in assay [5] was inactive. Moreover, the outcome (in [6]; with HGF (gene 3082); in [7]; in assay [8]; in assay [9]; in [10]) was inactive. In addition, the compound was classed as inactive in assay [11], in assay [12], in [13], in [14], in [15] and in [16]. The call in assay [17] was inactive.
